Results taken from PubChem BioAssay (NCATS).
Inconclusive results are not listed. Unmarked numbers belong to inactive results. Calls follow the shape of the dose curve; as a rule, active = well fitted cell-killing curve with a large enough effect; inconclusive = small, poorly fitted or top-dose-only effect, or effect the other way; inactive = flat fitted curve, though single readings scatter.

Assay: qHTS for Inhibitors of ATXN expression: Validation of Cytotoxic Assay (AID 588349)
Settings: cytotoxicity counter-screen for ATXN expression inhibitors, cell viability; series mostly up to 57.1 µM; activity change, negative = cytotoxicity: at the top concentration
Description: Spinocerebellar ataxia type 2 (SCA2) is a multisystem neurodegenerative disease caused by a dominantly-acting mutation leading to expansion of a polyQ domain in the ataxin-2 protein (ATXN2). SCA2 patients develop progressive ataxia and later lose function in other neuronal systems. Prominent parkinsonian signs develop in some patients. Similar to many neurodegenerative disorders, no symptomatic or disease-modifying treatments are known.
The primary objective of project is to identify compounds inhibiting ATXN2 expression and to test them for efficacy in SCA2 mouse models. To this end, in a collaboration between Dr. Daniel Scoles and scientists at NCGC, a cell-based assay adapted to high-throughput screening has been developed to screen the NIH Molecular Libraries Small Molecule Repository (MLSMR). Confirmed qHTS active compounds will be tested for toxicity against the human neuron-like SH-SY5Y cell line. This line is the parental cell type used to generate the transgenic line used in the primary assay, and so should provide an isogenic control to test the inherent toxicity of qHTS actives.
NIH Chemical Genomics Center [NCGC]
NIH Molecular Libraries Probe Centers Network [MLPCN]
Assay Submitter (PI): Stefan Pulst and Daniel Scoles, University of Utah
HEK293 cultured cells will be dosed with titrated compounds and incubated for 72 hr at 37 degrees C. Toxicity will be assessed using the CellTiter Glo kit (Promega), which uses intracellular ATP concentration as a viability marker.
% is scaled to controls: 0 for no effect and ±100 for the full control effect.

| Structure (SMILES) | activity change, negative = cytotoxicity [%] |
| --- | --- |
| CCC(NC(C)C)C(O)c1ccc(O)c(O)c1 (configuration not stated) | -29.9 |
| Nc1cc(Cl)c(NC2=NCCN2)c(Cl)c1 | -15.7 |
| C1CCc2nnnn2CC1 | 3.43 |
| CC1(C)CCC(NC(=O)[C@@H](N)CCC(=O)O)CC1 | -11.9 |
| O=C1CCC(c2ccc(-n3ccnc3)cc2)=NN1 | 7.74 |
| N[C@H](CO)C(=O)O | -8.01 |
| N[C@@H](Cc1cnc[nH]1)C(=O)O | -11.1 |
| C[N+]1(CCCCC[N+]2(C)CCCC2)CCCC1 | -7.56 |
| CC(C)COC(=O)OCN1C(=O)CN(CCN2CC(=O)N(COC(=O)OCC(C)C)C(=O)C2)CC1=O | -10.4 |
| CC[C@H](C)C(=O)O[C@H]1CCC=C2C=C[C@H](C)[C@H](CC[C@@H]3C[C@@H](O)CC(=O)O3)[C@H]21 | -9.87 |
| C[C@@H]1C(=O)NC2=Nc3cccc(Cl)c3CN21 | 10.9 |
| O=C(O)c1cc2cc(Cc3cccnc3)ccc2o1 | -6.78 |
| COC(=O)[C@H]1[C@H]2C[C@H]3c4[nH]c5ccccc5c4CCN3C[C@H]2CC[C@@H]1O | -10.4 |
| CCCn1c(=O)[nH]c(=O)c2[nH]cnc21 | 5.81 |
| CC(=O)O[C@H]1C[C@@H]2CC[C@@H]3[C@H](CC[C@@]4(C)[C@H]3C[C@H]([N+]3(C)CCCCC3)[C@@H]4OC(C)=O)[C@@]2(C)C[C@@H]1[N+]1(C)CCCCC1 | 7.42 |
| CNCCC(Oc1ccccc1C)c1ccccc1 (configuration not stated) | -29.5 |
| CCCC1O[C@@H]2C[C@H]3[C@@H]4CCC5=CC(=O)C=C[C@]5(C)[C@H]4[C@@H](O)C[C@]3(C)[C@]2(C(=O)CO)O1 (some centres not stated) | -14 |
